CaV13 ICDI inh: Primary screen for inhibitors of IQ motif and Ca2+-dependent inactivation inhibitor domain binding in CACNA1D, Förster resonance energy transfer in living cells, …; HEK cells, CFP/YFP FRET ICDI-IQ, plate reader, 10 min; percent FRET-ratio fall versus neutral wells; 340,000 compounds, 0.098% hits; inhibition, % at 12.3 µM;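 active = mean replicate inhibition of at least 30% and at least 1% of replicates passing that level; inconclusive = only one of the two criteria is met; inactive = neither criterion is met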;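 also: 0% = median of the neutral control wells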
PGC1a acetyl inh: PGC1a acetylation modulation, inhibitor mode. U2OS PGC1a acetylation, AlphaScreen anti-acetyl-lysine; with virally co-expressed GCN5 acetyltransferase. inhibition, % at 15.6 µM. 350,000 compounds, 0.17% hits;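 active = every replicate shows inhibition of at least 40%; inconclusive = mean inhibition at least 40% but some replicate below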;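 also: 0% = neutral control wells and 100% = positive control wells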
DENV2 CPE rescue: DENV2-induced cell death inhibition. 350,000 compounds, 1.7% hits. CPE inhibition, % at 9.99 µM. DENV2-infected cells, cytopathic effect rescue, plate reader; in the data active = CPE inhibition above about 20%, passing the limit was not always enough; inconclusive = no clear call, values can overlap the other calls; tested in BHK-21 cells;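 also: 0% = median of neutral control wells and 100% = median of positive control wells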
Ecoli rRNA inh: inhibits bacterial ribosomal RNA function over humanized ribosomes | E. coli WT GFP vs humanized-ribosome RFP mutants, fluorescence, 24 h; hits give low values; DMSO median 0, no signal -100 | GFP signal change (wild-type ribosome), % (concentration not given with the values) | 350,000 compounds, 1.6% hits | AID 720706;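 active = significant combined selectivity score with lowered wild-type GFP, culture density cut under 30%, mutant RFP and density less affected; inactive = any of these conditions unmet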
GSIS activator: GLuc luminescence reporter in INS-1E cells, primary screen for activators of glucose-dependent secretion of insulin | AID 743287 | 370,000 compounds, 0.61% hits | activation, % at 16.6 µM | INS-1E GLuc reporter insulin secretion, 2-3 h;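 active = lowest replicate activation of at least 40%, so every replicate reaches that level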;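 also: 0% = median of neutral control wells and 100% = median of IBMX positive control wells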
ERAP1 inh: blocks human ERAP1 aminopeptidase activity; Q9NZ08; recombinant ERAP1, Leu-AMC fluorescence, 60 min; inhibition, % at 10.7 µM; 340,000 compounds, 0.15% hits;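 active = mean replicate inhibition of at least 30%, or all replicates individually reaching that 30% level; inactive = mean below 30% and not every replicate reaching it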;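 also: 0% = neutral control wells and 100% = L-leucinethiol positive control wells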
Target sequence (Q9NZ08 whole entry, looked up): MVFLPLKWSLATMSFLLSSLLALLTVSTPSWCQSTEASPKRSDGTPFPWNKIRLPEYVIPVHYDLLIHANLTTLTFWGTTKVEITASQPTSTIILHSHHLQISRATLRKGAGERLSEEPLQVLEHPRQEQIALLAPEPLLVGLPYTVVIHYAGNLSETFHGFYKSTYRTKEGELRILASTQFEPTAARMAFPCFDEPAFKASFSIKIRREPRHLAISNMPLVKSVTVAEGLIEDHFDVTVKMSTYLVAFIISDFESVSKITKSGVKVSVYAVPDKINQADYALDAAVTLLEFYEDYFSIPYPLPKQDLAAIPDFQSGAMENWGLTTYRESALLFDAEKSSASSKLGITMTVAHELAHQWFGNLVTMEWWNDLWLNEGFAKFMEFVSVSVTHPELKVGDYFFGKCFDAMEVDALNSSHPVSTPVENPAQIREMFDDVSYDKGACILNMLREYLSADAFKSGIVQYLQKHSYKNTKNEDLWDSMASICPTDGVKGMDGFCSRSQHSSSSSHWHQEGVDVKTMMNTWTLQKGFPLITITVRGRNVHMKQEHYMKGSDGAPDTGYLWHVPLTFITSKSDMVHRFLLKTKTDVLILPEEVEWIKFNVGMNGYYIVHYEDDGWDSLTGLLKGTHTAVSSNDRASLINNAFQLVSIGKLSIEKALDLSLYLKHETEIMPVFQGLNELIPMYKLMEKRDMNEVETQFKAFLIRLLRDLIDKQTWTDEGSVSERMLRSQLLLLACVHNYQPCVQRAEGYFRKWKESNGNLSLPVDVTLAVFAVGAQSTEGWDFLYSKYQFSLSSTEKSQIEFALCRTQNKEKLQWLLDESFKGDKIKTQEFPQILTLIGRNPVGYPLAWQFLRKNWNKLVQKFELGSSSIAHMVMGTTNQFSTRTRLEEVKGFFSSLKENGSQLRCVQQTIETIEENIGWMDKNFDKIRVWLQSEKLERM
HepG2 tox: cytotoxic compounds in HepG2 cells. shares compounds with Ecoli rRNA inh. HepG2 viability, ATP luminescence, 72 h. activity change, negative = cytotoxicity, unspecified at 26 µM. 30 tested, under 10 active. AID 743480;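 active = compounds whose fitted half-maximal signal-loss concentration is at most twice their highest valid dose; inconclusive = flat curve with 30 to 70% signal loss, or poor fit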
AID977621: wild-type E. coli growth inhibition versus H69 humanized strain – H69 mutant RFP, wild-type GFP, cherry-pick, dose response; shares compounds with Ecoli rRNA inh; 1,900 tested, under 10 active; AID 977621; fluorescence, 24 h; activity change, negative = inhibition at 50 µM;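 active = Wild-type ribosome reporter drop at least double the humanized mutant ribosome reporter drop, growth loss under a set limit; inconclusive = no clear call, values can overlap the other calls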;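 also: wild-type GFP and H69 mutant RFP strains grown together 50/50 in each well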
AID977628: growth of wild-type and h24-humanized E. coli strains – h24 mutant RFP vs wild-type GFP, cherry-pick, dose response; shares compounds with Ecoli rRNA inh; E. coli WT GFP strain growth, fluorescence, 24 h; activity change, negative = inhibition at 50 µM; 1,900 tested, under 10 active; AID 977628;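 active = compound lowering the normal-ribosome reporter at least twice as much as the humanized-ribosome reporter, growth loss under a set limit; inconclusive = no clear call, values can overlap the other calls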;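 also: wild-type GFP and h24 humanized RFP strains co-cultured 1 to 1 per well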
The depositor's hits bear a star; u = inconclusive; x = no result given; [ ] = remark or other dose. A selection: hits, their analogues and other compounds. The true share with any hit is near 3.2%.

SMILES	CaV13 ICDI inh	PGC1a acetyl inh	DENV2 CPE rescue	Ecoli rRNA inh	GSIS activator	ERAP1 inh	AID977621	AID977628	others
COc1ccccc1C1CCN(C(=O)c2cccs2)CC1	2.2	-6.1	0.8	-25.2*	5.4	0.6	2.25	-11.3
Cc1noc(C)c1NC(=O)Nc1ccc2c(c1)C(=O)N([C@H](C)CO)C[C@@H](C)[C@H](CN(C)C(=O)Nc1ccc3c(c1)OCO3)OCCCC[C@@H](C)O2	x	-3.3	5.5	-2.0	-9.4	-0.8	-8.35	u
CC(C)(C)c1ccc(C(CC(=O)O)NC(=O)Cc2ccc(Cl)cc2)cc1 (stereo unspecified)	-3.5	-1.8	-3.8	-23.9*	-16.8	0.8	-15	u
C[C@@H]1CN([C@@H](C)CO)C(=O)c2cc(NS(=O)(=O)c3ccc(Cl)cc3)ccc2O[C@H]1CN(C)CC1CCCCC1	x	x	2.1	-3.4	-8.1	-1.7	x	x
CCN(CC)CCn1c2ccccc2c2nc3ccc([N+](=O)[O-])cc3cc21	-5.2	-7.3	-16.7	-24.9*	-4.9	x	x	x	HepG2 tox=3.03
C[C@@H]1CCCCO[C@@H](CN(C)C(=O)CCC(F)(F)F)[C@H](C)CN([C@H](C)CO)C(=O)c2cc(NS(=O)(=O)c3cccs3)ccc2O1	x	-0.5	-0.6	-2.4	-11.6	x	x	x
O=C(C1CCCC1)N1[C@@H]2CN(S(=O)(=O)c3ccc(F)cc3)c3ccccc3[C@@H]2[C@@H]1CO	x	-17.6	-7.9	-3.5	-13.7	-0.9	x	x
Cc1noc(C)c1NC(=O)Nc1ccc2c(c1)C(=O)N([C@@H](C)CO)C[C@H](C)[C@@H](CN(C)C(=O)Nc1ccc3c(c1)OCO3)OCCCC[C@H](C)O2	x	-7.4	-0.7	2.7	11.5	-0.5	-3.91	11.6
O=C(CN1CCC(n2nnc3cc(F)ccc32)CC1)NC1CC1	-4.0	2.1	x	x	x	x	x	x
CCn1c(-c2ccc3[nH]c(C)c(C)c3c2)n[nH]c1=S	-8.3	-18.1	x	-12.5	1.7	4.0	x	x
CC(C)N1CCc2c(sc(NC(=O)c3ccc(S(=O)(=O)N4CCOCC4)cc3)c2C#N)C1	x	0.0	x	x	x	x	x	x
O=C(Nc1ccccc1)N1CCCCN2[C@@H](CO)[C@H](c3ccc(Br)cc3)[C@@H]2C1	x	-12.3	u	-22.8*	-11.7	5.0	x	u
Cc1cc(C)cc(NC(=O)COC(=O)CC2CCCC2)c1	-15.0	7.6	7.4	-19.2*	-4.1	0.3	-12.5	-6.41
COC(=O)c1cn(C(=O)c2cc(OC)c(OC)c(OC)c2)c2ccccc12	-19.2	-3.4	4.4	2.4	8.1	1.1	x	x
Cc1noc(C)c1NC(=O)Nc1ccc2c(c1)C(=O)N([C@H](C)CO)C[C@H](C)[C@@H](CN(C)C(=O)Nc1ccc3c(c1)OCO3)OCCCC[C@@H](C)O2	x	3.5	2.3	-37.4*	1.4	-1.5	-2.51[23.5 µM]	u
C[C@@H]1CN([C@@H](C)CO)C(=O)c2cc(C#CCc3ccccc3)cnc2O[C@@H]1CN(C)Cc1cccc(F)c1	x	1.3	14.7	-3.9	-40.8	1.6	x	x
CN(Cc1ccc(F)cc1)Cc1nc(CCc2ccccc2)no1	-2.5	2.6	4.7	-18.7*	-32.6	-2.5	x	u
CN1CCN(CC(=O)c2cc(C(C)(C)C)c(O)c(C(C)(C)C)c2)CC1	-4.4	-7.1	-3.8	-30.6*	-18.3	0.7	-2.77	-9.31
CCC(=O)N1CCN(c2ccc(Cl)cc2NC(=O)c2ccc([N+](=O)[O-])o2)CC1	x	-61.7	7.3	5.8	10.0	-0.3	x	x
O=C(Cc1cccc(NC(=O)C2CCN(C(=O)C3CCCCC3)CC2)c1)Nc1cccc(C(=O)N2CCCC2)c1	-10.5	x	u	-21.5*	x	-0.5	-19.2	x
O=C(c1ccccc1)N(c1ccccc1)c1nccc2ccccc12	-6.8	-5.4	-3.3	-28.0*	19.7	x	-5.51	x
CNC(=O)C[C@@H]1CC[C@H]2[C@@H](COC[C@H](O)CN2C(=O)c2ccccn2)O1	x	1.0	6.0	1.1	-1.0	-3.8	x	x
